# According to the supplement of paper PMC8975748:
# Where a name gives a salt, the structure may show the parent alone.
# System: Saccharomyces cerevisiae BY4741 SeMeCo community
# Assay: z-score of subpopulation abundance vs DMSO median, subpopulation auxotrophic for HL; higher = larger share of this subpopulation than in DMSO controls
# Settings: 10 µM; 24 h; SM minimal medium; subpopulation (auxotrophy): HL
# Method: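 Fluorescent four-plasmid SeMeCo (self-establishing metabolically cooperating S. cerevisiae BY4741 community; plasmids pH-mRuby2, pL-mWasabi, pU-eCFP, pM-TagRFP657) was grown 24 h in minimal SM medium with each Selleck FDA-approved drug at 10 µM in 384-well plates. Cells were fixed and imaged by high-content confocal microscopy. For each auxotrophic subpopulation (and the prototroph), a z-score gives the deviation from the DMSO vehicle-control population median.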
row,SMILES,z-score of subpopulation abundance
1,Cc1cc(O)ccc1Cl [Chlorocresol],-0.86
2,C[N+](C)(C)CCCCCCCCCC[N+](C)(C)C [Decamethonium Bromide],-0.3
3,CCN1CC2(OC(=O)c3ccccc3NC(C)=O)CCC(OC)C34C1C(CC23)C1(O)CC(OC)C2CC4C1(O)C2OC (centres undefined) [Lappaconitine],-0.26
4,O=[N+]([O-])C(Br)(CO)CO [Bronopol],-1.08
5,COc1ccc(C(CN(C)C)C2(O)CCCCC2)cc1 (centres undefined) [Venlafaxine],-1.14
6,CC(C)=CCOc1c2occc2cc2ccc(=O)oc12 [Imperatorin],0.34
7,C[C@@H]1CC[C@H]2[C@@H](C)C(=O)O[C@@H]3O[C@@]4(C)CC[C@@H]1[C@]32OO4 [Artemisinin],-0.27
8,COc1ccc(C(CN(C)C)C2(O)CCCCC2)cc1 (centres undefined) [Venlafaxine HCl],1.07
9,COc1cc2c(cc1OC)C1CC(=O)C(CC(C)C)CN1CC2 (centres undefined) [Tetrabenazine (Xenazine)],0.31
10,O=C(O[C@H]1C[C@H]2CC[C@@H](C1)[N+]21CCCC1)C(O)(c1ccccc1)c1ccccc1 [Trospium chloride],-0.4
11,Oc1cc(Cl)ccc1Oc1ccc(Cl)cc1Cl [Triclosan],-0.78
12,CN1[C@@H]2CC[C@H]1C[C@@H](OC(=O)[C@H](CO)c1ccccc1)C2 [Hyoscyamine],-0.72
13,N#Cc1nn(-c2c(Cl)cc(C(F)(F)F)cc2Cl)c(N)c1[S+]([O-])C(F)(F)F (centres undefined) [Fipronil],0.71
14,CN1[C@@H]2C[C@@H](OC(=O)[C@H](CO)c3ccccc3)C[C@H]1[C@@H]1O[C@@H]12 [Scopolamine HBr],-0.91
15,CC1(C)SC2C(N)C(=O)N2C1C(=O)O (centres undefined) [6-Aminopenicillanic acid],-0.37
16,CCN(C)C(=O)Oc1cccc([C@H](C)N(C)C)c1 [Rivastigmine Tartrate],0.04
17,CC[C@@H](C(N)=O)N1CCCC1=O [Levetiracetam],-1.01

row,SMILES,z-score of subpopulation abundance
1,C[CH2][Hg][S]c1ccccc1C(=O)[O-].[Na+] [Thimerosal],11.9
2,O=c1cccc2n1C[C@@H]1CNC[C@H]2C1 [Cytisine],-0.4
3,CN1[C@@H]2CC[C@H]1C[C@@H](OC(=O)C(CO)c1ccccc1)C2 (some centres undefined) [Atropine sulfate monohydrate],-0.69
4,COC(=O)C1=CCCN(C)C1 [Arecoline HBr],0.21
5,Nc1ccncc1 [4-Aminopyridine],0.38
6,CC(=O)OCC1=C(C(=O)O)N2C(=O)C(N)C2SC1 (centres undefined) [7-Aminocephalosporanic acid],-0.23
7,CNC1CC(N)C(O)C(OC2OC(CO)C(O)C3OC4(OC(C(N)CO)C(O)C(O)C4O)OC23)C1O (centres undefined) [Hygromycin B],-0.22
8,CCCCCCCCCCCCCCCC[n+]1ccccc1 [Cetylpyridinium Chloride],13.5
9,C=C[C@H]1CN2CC[C@H]1C[C@H]2[C@H](O)c1ccnc2ccccc12 [Cinchonidine],-0.64
10,CN(C)C(=O)Oc1cccc([N+](C)(C)C)c1 [Neostigmine Bromide],-0.44
11,COc1ccc2c3c([nH]c2c1)C(C)=NCC3 [Harmaline],1.95
12,COc1ccc(C=O)cc1 [p-Anisaldehyde],-0.29
13,CN[C@@H]1[C@@H](O)[C@@H](O[C@@H]2[C@@H](O)[C@H](O[C@H]3O[C@H]([C@@H](C)O)[C@@H](O)[C@H](O)[C@H]3N)[C@@H](N)C[C@H]2N)OC[C@]1(C)O [Geneticin (G418 Sulfate)],-0.02
14,C=C(C)[C@H]1Cc2c(ccc3c2O[C@@H]2COc4cc(OC)c(OC)cc4[C@@H]2C3=O)O1 [Rotenone (Barbasco)],0.53
15,C#C[C@]1(O)C=C[C@H]2[C@@H]3CCC4=CC(=O)CC[C@@H]4[C@H]3CC[C@@]21CC [Gestodene],0.13
16,C=CC[C@]1(O)CC[C@H]2[C@@H]3CCC4=CC(=O)CCC4=C3C=C[C@@]21C [Altrenogest],0.59
17,CCOC(=O)Nc1ccc(NCc2ccc(F)cc2)cc1N [Retigabine 2HCl],1.24
